Consider 16 compounds from PubChem BioAssay.

Assay [1] can be described thus: binders of probe aFSTL3 on microarray, primary screen, stem cell growth factor project, biochemical, small-molecule microarray, fluorescence 635/667 (AID 1064).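 Further: measures binding of the biotinylated anti-FSTL3 antibody to printed compounds.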 As to conditions: higher = more signal.
Assay [2] can be described thus: binders from COS7 lysate, DM2A8 probe, primary screen, torsin A project, cell lysate, small-molecule microarray, fluorescence 635/667 (AID 1065). The note with it: higher = more signal, COS7 lysate expressing mutant human TOR1A.
Assay [3] can be described thus: binders of probe aFGF2 on microarray, primary screen, stem cell growth factor project, biochemical, small-molecule microarray, fluorescence 635/667 (AID 1067).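 Further: measures binding of biotinylated aFGF2 protein to printed compounds on slides; z-score merges feature fluorescence and signal-to-noise across triplicate slides.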 The note with it: higher = more signal.
Assay [4] in a line: binders of probe aFGF10 on microarray, primary screen, stem cell growth factor project, biochemical, small-molecule microarray, fluorescence 635/667 (AID 1071).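 Further: score merges 667 nm spot intensity and signal to noise from triplicate slides.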 As to conditions: higher = more signal.
In assay [5] the target is Neurogenic locus notch homolog protein 2 (Homo sapiens) (UniProt Q04721). Nature of the assay: Notch2 binders on small-molecule microarrays, primary screen, biochemical, small-molecule microarray, 635 nm fluorescence, stem cell growth factors (AID 1073). As to conditions: Notch2 binding, higher = more signal.
Chain of Neurogenic locus notch homolog protein 2 (Homo sapiens) (Q04721 whole entry, looked up, canonical isoform): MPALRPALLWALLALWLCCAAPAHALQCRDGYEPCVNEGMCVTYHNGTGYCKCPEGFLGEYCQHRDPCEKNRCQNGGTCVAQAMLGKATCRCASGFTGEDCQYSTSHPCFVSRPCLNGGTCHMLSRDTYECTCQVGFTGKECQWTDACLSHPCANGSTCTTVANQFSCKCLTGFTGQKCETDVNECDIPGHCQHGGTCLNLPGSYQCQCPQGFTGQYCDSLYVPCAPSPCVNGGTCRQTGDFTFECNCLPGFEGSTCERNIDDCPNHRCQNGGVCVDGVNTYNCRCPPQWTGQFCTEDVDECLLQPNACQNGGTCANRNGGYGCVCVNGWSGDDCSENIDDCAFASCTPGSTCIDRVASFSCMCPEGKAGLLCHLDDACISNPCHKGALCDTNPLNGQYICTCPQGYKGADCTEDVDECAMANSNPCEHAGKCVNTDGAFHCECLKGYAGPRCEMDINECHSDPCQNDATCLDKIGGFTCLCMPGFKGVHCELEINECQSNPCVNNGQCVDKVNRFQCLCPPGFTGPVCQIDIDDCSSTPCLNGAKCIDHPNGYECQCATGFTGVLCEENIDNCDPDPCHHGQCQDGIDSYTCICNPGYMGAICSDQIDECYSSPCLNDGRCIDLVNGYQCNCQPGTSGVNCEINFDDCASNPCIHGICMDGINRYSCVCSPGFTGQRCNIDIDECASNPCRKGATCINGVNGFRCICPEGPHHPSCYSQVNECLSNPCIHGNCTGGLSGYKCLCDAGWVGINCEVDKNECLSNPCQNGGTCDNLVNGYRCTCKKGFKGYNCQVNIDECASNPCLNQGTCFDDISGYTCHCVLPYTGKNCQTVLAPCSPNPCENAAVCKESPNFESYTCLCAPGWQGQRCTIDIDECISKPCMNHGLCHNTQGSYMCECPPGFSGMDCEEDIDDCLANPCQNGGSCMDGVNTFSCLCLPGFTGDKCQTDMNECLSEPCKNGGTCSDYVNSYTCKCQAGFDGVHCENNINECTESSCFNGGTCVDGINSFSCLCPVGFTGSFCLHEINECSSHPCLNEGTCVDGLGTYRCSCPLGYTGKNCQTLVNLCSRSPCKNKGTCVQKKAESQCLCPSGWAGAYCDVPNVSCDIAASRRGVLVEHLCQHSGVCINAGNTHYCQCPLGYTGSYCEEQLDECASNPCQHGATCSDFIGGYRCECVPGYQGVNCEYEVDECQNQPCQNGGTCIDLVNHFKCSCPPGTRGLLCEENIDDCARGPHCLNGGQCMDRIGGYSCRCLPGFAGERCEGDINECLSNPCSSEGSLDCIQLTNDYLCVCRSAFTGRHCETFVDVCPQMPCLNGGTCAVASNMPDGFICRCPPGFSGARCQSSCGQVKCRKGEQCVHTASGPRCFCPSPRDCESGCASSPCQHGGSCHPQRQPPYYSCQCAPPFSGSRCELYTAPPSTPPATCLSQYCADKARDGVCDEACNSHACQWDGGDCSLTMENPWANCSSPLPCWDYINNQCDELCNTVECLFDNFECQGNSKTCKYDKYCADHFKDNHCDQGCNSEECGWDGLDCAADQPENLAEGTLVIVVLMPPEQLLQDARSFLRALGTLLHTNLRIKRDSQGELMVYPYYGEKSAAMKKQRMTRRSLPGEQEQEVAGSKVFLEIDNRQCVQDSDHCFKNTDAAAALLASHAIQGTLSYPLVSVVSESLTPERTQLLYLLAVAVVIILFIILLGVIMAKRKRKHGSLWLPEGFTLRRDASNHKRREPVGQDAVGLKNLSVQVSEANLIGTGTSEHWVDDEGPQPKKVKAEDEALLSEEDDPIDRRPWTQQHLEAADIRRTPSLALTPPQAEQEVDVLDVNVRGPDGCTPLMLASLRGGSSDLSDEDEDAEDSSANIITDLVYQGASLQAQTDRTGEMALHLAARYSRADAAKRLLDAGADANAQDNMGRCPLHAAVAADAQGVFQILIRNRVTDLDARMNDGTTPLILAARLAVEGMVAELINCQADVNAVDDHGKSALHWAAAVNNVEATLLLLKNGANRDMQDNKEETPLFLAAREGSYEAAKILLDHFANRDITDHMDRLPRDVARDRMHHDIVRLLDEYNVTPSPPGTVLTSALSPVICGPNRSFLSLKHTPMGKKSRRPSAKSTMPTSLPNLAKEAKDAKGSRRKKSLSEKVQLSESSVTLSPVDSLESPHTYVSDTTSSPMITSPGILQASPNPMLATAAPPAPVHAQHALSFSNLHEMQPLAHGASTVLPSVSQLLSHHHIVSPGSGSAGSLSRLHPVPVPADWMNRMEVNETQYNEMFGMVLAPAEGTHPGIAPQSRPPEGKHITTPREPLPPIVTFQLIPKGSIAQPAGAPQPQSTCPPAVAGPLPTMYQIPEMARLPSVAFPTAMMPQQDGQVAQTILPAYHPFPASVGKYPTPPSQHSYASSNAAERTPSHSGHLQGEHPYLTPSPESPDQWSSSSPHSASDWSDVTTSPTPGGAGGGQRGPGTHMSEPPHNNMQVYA
Assay [6] deals with Pro-neuregulin-1, membrane-bound isoform (Homo sapiens) (UniProt Q02297). Nature of the assay: NRG1 binders on small-molecule microarrays, primary screen, psychiatric disease protein project, biochemical, small-molecule microarray, fluorescence 635/667 (AID 1075).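 Further: score combines 667 nm spot fluorescence with signal to noise.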 The note with it: NRG1 binding, 635 nm fluorescence, higher = more signal.
Chain of Pro-neuregulin-1, membrane-bound isoform (Homo sapiens) (Q02297 whole entry, looked up, the tested form may be a part, canonical isoform): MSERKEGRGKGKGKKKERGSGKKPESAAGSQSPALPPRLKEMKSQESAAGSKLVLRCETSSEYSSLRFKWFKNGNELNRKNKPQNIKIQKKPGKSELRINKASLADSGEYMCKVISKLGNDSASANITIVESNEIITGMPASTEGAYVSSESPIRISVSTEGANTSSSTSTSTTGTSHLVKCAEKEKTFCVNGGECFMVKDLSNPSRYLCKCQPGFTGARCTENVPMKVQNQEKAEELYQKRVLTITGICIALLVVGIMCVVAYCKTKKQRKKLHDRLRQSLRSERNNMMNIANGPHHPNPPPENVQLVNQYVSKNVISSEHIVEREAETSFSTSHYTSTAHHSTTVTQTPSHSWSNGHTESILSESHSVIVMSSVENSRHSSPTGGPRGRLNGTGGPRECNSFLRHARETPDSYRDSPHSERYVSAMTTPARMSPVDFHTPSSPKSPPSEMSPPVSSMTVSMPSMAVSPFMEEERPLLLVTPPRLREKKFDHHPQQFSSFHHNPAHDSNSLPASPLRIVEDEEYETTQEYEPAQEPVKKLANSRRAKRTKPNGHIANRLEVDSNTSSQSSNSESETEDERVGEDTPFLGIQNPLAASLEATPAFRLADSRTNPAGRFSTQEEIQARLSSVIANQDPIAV
In assay [7] the test system is Neuregulin-1 EGF-like domain. In words: binders of neuregulin-1 EGF-like domain, primary screen, biochemical, small-molecule microarray, 635 nm fluorescence (AID 1081).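 Further: binding of the protein to compounds printed on small-molecule microarray slides.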 The note with it: small-molecule microarray binding, higher = more signal.
Assay [8] in a line: FRG1 promoter luciferase signal modulators, primary screen, FRG1 inhibition for FSHD, cell-based, C2C12 myotubes, firefly/Renilla luciferase, luminescence (AID 1084). The note with it: higher = more signal, called active from +8 up or from −8 down.
Assay [9] in a line: binders of probe aFST on microarray, primary screen, stem cell growth factor project, biochemical, small-molecule microarray, fluorescence 635/667 (AID 1086).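 Further: score merges 667 nm fluorescence with signal-to-noise of each printed compound spot.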 The note with it: higher = more signal.
Assay [10] in a line: binders of probe aHhip on microarray, primary screen, stem cell growth factor project, biochemical, small-molecule microarray, fluorescence 635/667 (AID 1087).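 Further: score merges spot fluorescence at 667nm with spot signal to noise ratio.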 As to conditions: higher = more signal.

Active and inactive are the calls of the source.

As for `C[N+](C)(C)CCCCNC(=O)[C@H]1C[C@H]2C(=O)N3CCC[C@H]3C(=O)N2[C@H]1c1ccc(O)cc1`, the composite z-score is -0.32 in assay [1]; 0.799 in assay [2]; -0.12 in [3]; 1.15 in assay [4]; 0.534 in assay [5]; -0.0852 in assay [6]. The composite z-score stood at 1.34 in assay [7], 0.446 in assay [9] and 0.176 in [10]. Moreover, the z-score in assay [8] is 1.42 (inactive).
Regarding `C/C=C/[C@H](CCn1cc([C@H](O)c2ccccc2)nn1)[Si](C)(C)c1ccc(OC)cc1`, the composite z-score was 1.18 in assay [1]; -0.153 in [2]; -0.234 in assay [3]; -0.071 in [4]; -1.51 in [5]; 0.0287 in assay [6]. The composite z-score is -0.0288 in [7], -1.04 in [9] and -0.374 in assay [10]. Further, the z-score in [8] is -0.488 (inactive).
Turning to `CC(C)(C)OC(=O)CC[C@]1(C(=O)NCC(O)CO)N=C(c2ccc(OCCCO)cc2)O[C@H]1c1ccccc1CN=[N+]=[N-]` (stereo not given in full), the composite z-score is 1.32 in [1]; 2.46 in [2]; 0.314 in assay [3]; 0.922 in assay [4]; 1.68 in assay [5]; 2.09 in [6]. Also, the composite z-score in assay [7] is 0.722; in assay [9] it was 1.68; in [10] it was -0.0024. In addition, the z-score in [8] is 2.4 (inactive).
Turning to `CCCC[C@@H]1C[C@H]1[C@@H](NC(=O)c1ccco1)c1ccccc1`, the composite z-score was 1.29 in assay [1]; -0.52 in assay [2]; -0.171 in [3]; -0.511 in [4]; -2.22 in [5]; -0.44 in [6]. Also, the composite z-score in assay [7] is -0.454; in assay [9], -0.945; in assay [10] it was -0.0275. In assay [8], the z-score is -0.192 (inactive).
For the compound `C=C[C@@H](C)[C@@H](OC(=O)Nc1ccc(OC)cc1)c1ccc(O)c2ccccc12`, the composite z-score was -0.262 in assay [1]; 0.173 in assay [2]; -0.0423 in assay [3]; 0.245 in assay [4]; -0.11 in [5]; 0.543 in assay [6]. Further, the figures for the composite z-score in assay [7], in assay [9] and in assay [10] were 1.03, 0.105 and -0.128, respectively. Also, the z-score in [8] is 2.58 (inactive).
`C=CCC(OC(C)=O)[C@@H]1[C@@H](N(Cc2cc3ccccc3o2)C(=O)c2cccc3ccccc23)c2cc(OCCCO)ccc2N1C(=O)Cc1ccc(OC)cc1` (stereo not given in full): the composite z-score is -0.295 in [1]; -0.52 in [2]; -0.0128 in assay [3]; 0.0939 in assay [4]; 0.0751 in assay [5]; 0.758 in assay [6]. The composite z-score in [7] is 0.111; in assay [9], -0.0464; in [10], -0.109. In [8], the z-score was -0.709 (inactive).
With `COC(=O)[C@@]1(Cc2ccccc2)[C@H]2c3cc(C(=O)N(C)C)n(Cc4cc(F)c(F)c(F)c4)c3C[C@H]2CN1C(=O)c1ccccc1`, the composite z-score in assay [1] was 0.683; in [2], -0.166; in [3], 0.117; in assay [4] it was 1.23; in assay [5], 1.68; in assay [6], 2.02. Further, the composite z-score came out at 1.16 in assay [7], 0.437 in assay [9] and 0.776 in assay [10]. Besides, the z-score in [8] was 1.47 (inactive).
For `COc1ccc(C#Cc2ccc3c(c2)[C@]2(C(=O)N3)[C@H](C(=O)N3CCN(c4ncccn4)CC3)[C@H]3C(=O)O[C@H](c4ccccc4)[C@H](c4ccccc4)N3[C@@H]2c2ccc(O)cc2)cc1`, the composite z-score was -0.092 in assay [1]; 0.308 in [2]; -0.232 in assay [3]; 0.207 in [4]; 0.871 in [5]; 1.19 in [6]. Besides, the composite z-score in assay [7] was 1.17; in assay [9], 0.234; in assay [10], -0.353. The z-score in [8] is 0.437 (inactive).
Turning to `O=C1OCC=C[C@H]2OC34C=CCN(c5ccc6ccccc6c5)C(=O)[C@H]3N(CCO)C(=O)[C@@H]4[C@@H]12` (stereo not given in full), the composite z-score in assay [1] was 0.982; in [2] it was -2.22; in assay [3], -0.166; in assay [4], -0.361; in [5], -1.4; in assay [6], 1.7. For the same compound, the composite z-score in assay [7] is 1.39; in assay [9], -0.127; in [10], -0.27. Also, in assay [8], the z-score is 1.18 (inactive).
For the compound `O[C@@H](Cc1ccccc1)[C@@H](/C=C/c1ccccc1)NCc1ccccc1Br`, the composite z-score is 0.686 in assay [1]; -1.36 in assay [2]; -0.176 in assay [3]; -1.09 in assay [4]; -1.31 in assay [5]; -0.803 in assay [6]. Besides, the composite z-score in [7] is -0.639; in [9], -0.579; in [10], -0.475. The z-score in assay [8] was -0.926 (inactive).
For `COc1ccc([Si](C)(C)[C@@H]2[C@@H](CC(=O)N3Cc4ccccc4C[C@H]3CO)O[C@]3(C(=O)N(Cc4cccc(N5C(=O)COc6ccccc65)c4)c4ccccc43)[C@H]2C)cc1`, the composite z-score in assay [1] is -0.562; in [2], 0.608; in assay [3] it was -0.1; in assay [4], 0.41; in assay [5] it was 0.244; in [6], 1.57. Besides, the composite z-score is 0.725 in [7], 0.0559 in assay [9] and -0.451 in assay [10]. Besides, the z-score in assay [8] is -2.29 (inactive).
In the case of `CC1CC/C=C\[C@H]2OC34C=CCN(c5ccc6ccccc6c5)C(=O)[C@H]3N(CCCCCO)C(=O)[C@@H]4C2C(=O)O1` (stereo not given in full), the composite z-score in assay [1] was -0.46; in assay [2], -0.0205; in assay [3] it was -0.159; in [4] it was -1.01; in assay [5], -1.04; in assay [6], -0.712. Also, the results for the composite z-score in assay [7], in [9] and in [10] were -0.734, -0.818 and -0.306, respectively. Moreover, in assay [8], the z-score is 0.772 (inactive).
With `CCN(CC)c1ccc(N2CC=CC34O[C@@H]5/C=C\CCCOC(=O)C5[C@H]3C(=O)N(CCCO)[C@@H]4C2=O)cc1` (stereo not given in full), the composite z-score in [1] was 0.485; in [2], -0.701; in [3], -0.113; in [4], -0.883; in assay [5], -0.991; in assay [6] it was 1.45. Moreover, the composite z-score was 0.657 in assay [7], -1.19 in assay [9] and -0.137 in [10]. Further, in [8], the z-score is 2.31 (inactive).
Take `COc1ccc([Si](C)(C)[C@H]2[C@H](CC(=O)N3CCC[C@H]3CO)O[C@@]3(C(=O)N(c4ccccc4)c4ccccc43)[C@@H]2C)cc1`: the composite z-score in [1] was -0.371; in assay [2], 0.509; in [3], -0.17; in assay [4], 0.134; in assay [5] it was -0.568; in assay [6], 0.0644. Besides, the composite z-score in assay [7] is 1.05; in assay [9] it was 0.0963; in [10], -0.261. The z-score in [8] is -1.74 (inactive).
For the compound `C=CCOC(=O)[C@H]1[C@@H]2C(=O)O[C@@H](c3ccccc3)[C@@H](c3ccccc3)N2[C@@H](c2ccc(OCCOC(=O)[C@H]3C[C@H]4C(=O)N[C@@H](CCCC[N+](C)(C)C)C(=O)N4[C@H]3c3ccc(O)cc3)cc2)[C@]12C(=O)Nc1ccccc12`, the composite z-score in [1] was 0.104; in assay [2] it was 0.154; in assay [3], -0.1; in assay [4], 0.276; in assay [5] it was 0.193; in assay [6], 0.06. The composite z-score in assay [7] is 1.09; in assay [9], 0.357; in [10] it was -0.608. For the same compound, in assay [8], the z-score is 0.131 (inactive).
In the case of `CCCNC(=O)[C@@]1(C)c2ccccc2C(=O)N(Cc2ccc(OC(F)(F)F)cc2)[C@H]1c1ccc(CO)cc1`, the composite z-score in assay [1] was 0.29; in assay [2], -0.0811; in assay [3], 0.015; in assay [4], -0.387; in assay [5], -0.321; in assay [6] it was 1.2. Besides, the composite z-score is 1.3 in assay [7], -0.337 in [9] and 0.28 in assay [10]. Besides, the z-score in assay [8] is -3.98 (inactive).
